Experimental data reported in PubChem BioAssay (Tox21).
Results filed as inconclusive are left out. Active and inactive are the calls of the source. Calls come from the whole dose curve; as a rule, active = well fitted activation curve with a large enough effect in the repeat runs; inconclusive = weak or mixed curves; inactive = flat fitted curve, though single readings scatter.

Experiment: A CellTox Green Cytotoxicity Assay to monitor cytotoxicity in HEK293 cells - 24 hour (AID 1224875); note: nearly all actives have a fitted effect of over 45% in size
Details: CellTox Green fluorescence; series mostly up to 76.8 µM; activity change: at the top concentration
From the text: National Center for Advancing Translational Sciences [NCATS]
NIH Chemical Genomics Center [NCGC]
U.S. Environmental Protection Agency [EPA]
National Institutes of Environmental Health Sciences [NIEHS]
National Toxicology Program [NTP]
Cell-based models are critical for drug discovery. Determining the natural cytotoxic effects resulting from test compounds is an essential research activity. A CellTox Green Cytotoxicity Assay to monitor cytotoxicity in real time of continues cell culture during 40 hours of the compound treatment was used to screen Tox21 10K library compounds in Hek293 cells. CellTox Green Cytotoxicity Assay is a nonlytic, homogeneous, biofluorescent method to measure cytotoxicity in cell culture after experimental manipulation. The assay system uses a proprietary asymmetric cyanine dye that is excluded from viable cells but preferentially stains the dead cell's DNA. […] Viable cells produce no appreciable increases in fluorescence. Therefore, the fluorescence signal produced by the binding interaction with dead cell DNA is proportional to cytotoxicity.
The mixture of Hek293 cell suspension and reagents were dispensed at 600cells/6 ul/well in 1536-well tissue culture treated black solid bottom plates using a Multidrop dispenser. After the assay plates were incubated at a 37 C/5% CO2 incubator for 5 hours, 23 nL of compounds dissolved in DMSO, positive and negative controls was transferred to the assay plate by a pintool work station. The plates were incubated at 37 C for 40 hours. The fluorescence intensity were measured at 0h, 8h, 16h, 24h, 32h and 40h time points using ViewLux plate reader during compound treatment.
% is set by controls: 0 for no effect and ±100 for the full control effect; potency is the fitted concentration of half-maximal effect.

| SMILES | activity change | Potency |
| --- | --- | --- |
| Cc1oc(=O)oc1COC(=O)[C@@H]1N2C(=O)[C@@H](NC(=O)[C@H](N)c3ccccc3)[C@H]2SC1(C)C | 6.78% [at 35.3 µM, hits give high values] (inactive) |  |
| COc1ccc2nc(S(=O)Cc3ncc(C)c(OC)c3C)[nH]c2c1 (stereo not given) |  | inactive |
| CC(C)C(O)C(C)(C)CO (stereo not given) | 16.3% (inactive) |  |
| Nc1ccc(N=Nc2ccc(N)cc2)cc1 | -17.3% [at 35.3 µM, hits give high values] (inactive) |  |
| CC(C)C(=O)OCCOc1ccccc1 | 8.32% (inactive) |  |
| CCN(CC)CCOC(=O)C(c1ccccc1)c1ccccc1 | 2.27% [at 35.3 µM, hits give high values] (inactive) |  |
| O=C(O)c1cc(Cl)cc(Cl)c1O | -0.659% (inactive) |  |
| COc1ccc(/C=C/C(=O)c2ccc(OC)cc2OC)cc1 | -17% [at 35.3 µM, hits give high values] (inactive) |  |
| c1ccc2sc(SSc3nc4ccccc4s3)nc2c1 | 14.2% [at 15.8 µM, hits give high values] (inactive) |  |
| CN1C(CSCC(F)(F)F)Nc2cc(Cl)c(S(N)(=O)=O)cc2S1(=O)=O (stereo not given) | -18% [at 35.3 µM, hits give high values] (inactive) |  |
| O=CNNC=O | 1.19% (inactive) |  |
| CCN(Cc1cccc(S(=O)(=O)O)c1)c1ccc(C(=C2C=CC(=[N+](CC)Cc3cccc(S(=O)(=O)O)c3)C=C2)c2ccc(O)cc2S(=O)(=O)[O-])cc1 | 3.95% [at 35.3 µM, hits give high values] (inactive) |  |
| CCN(Cc1cccc(S(=O)(=O)O)c1)c1ccc(C(=C2C=CC(=[N+](CC)Cc3cccc(S(=O)(=O)O)c3)C=C2)c2ccccc2S(=O)(=O)[O-])cc1 | -12% [at 35.3 µM, hits give high values] (inactive) |  |
| CCC(=O)OCc1ccc(OC)cc1 | -12.3% (inactive) |  |
| O=C1NC(=O)c2cccc3cccc1c23 | -2.41% (inactive) |  |
| CC[C@H]1OC(=O)[C@H](C)[C@@H](O[C@H]2C[C@@](C)(OC)[C@@H](O)[C@H](C)O2)[C@H](C)[C@@H](O[C@@H]2O[C@H](C)C[C@H](N(C)C)[C@H]2O)[C@](C)(O)C[C@@H](C)CN(C)[C@H](C)[C@@H](O)[C@]1(C)O | -3.42% [at 35.3 µM, hits give high values] (inactive) |  |
| c1ccc(CNc2ncnc3c2ncn3C2CCCCO2)cc1 (stereo not given) | -1.37% (inactive) |  |
| CC1CCCC(=O)C1=O (stereo not given) | 4.73% (inactive) |  |
| Nc1ccc(NC(=O)c2ccc(N)cc2)cc1 | -13.7% (inactive) |  |
| Oc1cccc2[nH]ccc12 | 4.82% [at 35.3 µM, hits give high values] (inactive) |  |

| SMILES | activity change | Potency |
| --- | --- | --- |
| CC1CCCO1 (stereo not given) | -3.53% (inactive) |  |
| O=C(O)CCS | -5.59% (inactive) |  |
| O=C1CC[C@@H](C(=O)O)N1 | -5.98% [at 35.3 µM, hits give high values] (inactive) |  |
| CCCCCCC(O)CCOC(C)=O (stereo not given) | 16.6% [at 200 µM, hits give high values] (inactive) |  |
| O[C@@H](CNC[C@H](O)[C@H]1CCc2cc(F)ccc2O1)[C@@H]1CCc2cc(F)ccc2O1 |  | 26.8 µM (active) |
| O=C(O)c1ccc(O)cc1O | -10.4% (inactive) |  |
| CC(=O)c1ccc[nH]1 | 0.708% (inactive) |  |
| Oc1ccc2c(c1)Cc1ccccc1-2 | 28% (inactive) |  |
| CC(C)(C)NCC(O)COc1cccc2c1C[C@H](O)[C@H](O)C2 (stereo not given in full) | -0.29% [at 35.3 µM, hits give high values] (inactive) |  |
| Cc1ccc(Nc2c(F)cccc2Cl)c(CC(=O)O)c1 | 0.647% [at 35.3 µM, hits give high values] (inactive) |  |
| CC(C)OC(=O)c1ccccc1C(=O)OC(C)C | 2.63% (inactive) |  |
| CSCC[C@H](NC(=O)[C@H](Cc1c[nH]c2ccccc12)NC(=O)CCNC(=O)OC(C)(C)C)C(=O)N[C@@H](CC(=O)O)C(=O)N[C@@H](Cc1ccccc1)C(N)=O | -0.418% [at 35.3 µM, hits give high values] (inactive) |  |
| CC(=O)NNC(C)=O | -11.3% (inactive) |  |
| CCOC(=O)c1c(N)sc2c1CCN(Cc1ccccc1)C2 | -0.558% [at 35.3 µM, hits give high values] (inactive) |  |
| CCOC(=O)N1CCC(Nc2ccc(Cl)cc2N)CC1 | 4.36% [at 35.3 µM, hits give high values] (inactive) |  |
| ClC1=C(Cl)C1(Cl)Cl | -8.52% (inactive) |  |
| C=C(C)C(=O)OCCC(F)(F)C(F)(F)C(F)(F)C(F)(F)C(F)(F)C(F)(F)F | -9.35% (inactive) |  |
| CN=C(N)NC(=O)Nc1c(C)cccc1C | 3.58% [at 35.3 µM, hits give high values] (inactive) |  |
| O=C(O)CN1C(=O)c2cccc3cccc(c23)C1=O | 3.87% [at 35.3 µM, hits give high values] (inactive) |  |
| C/C(C=O)=C\c1ccccc1 | 0.986% (inactive) |  |
